In PubChem BioAssay AID1159580 (chemical genetic matrix, 2015):
Among all 5,500 compounds or so, about 2,000 (36%) were called active. About 18% were inconclusive and are not listed. Rule as the data show it: active = normalized growth mostly below about 0.91 (no sharp cut-off); inconclusive = no clear call, values can overlap the other calls; inactive = mostly above about 0.92. The list shows a part of the results.

Test: chemical genetic growth profiling, strain panel (AID 1159580);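 also: tested at 20 µM; growth read once vehicle control cultures reached saturation at 30 °C; 1 = growth at the plate median or of vehicle wells; lower values mean less growth of the strain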
Conditions: S. cerevisiae deletion strains, growth OD

Measured: normalized growth

COc1cc2occ(-c3ccccc3)c(=O)c2c(OC)c1C
active: locus YDL192W, strain arf1, active compounds read low 0.903 | locus YDR137W, strain rgp1, active compounds read low 0.765 | locus YDR318W, strain mcm21, active compounds read low 0.891 | locus YDR392W, strain spt3, active compounds read low 0.707 | locus YDR502C, strain sam2, active compounds read low 0.919 | locus YER167W, strain BCK2, active compounds read low 0.881 | locus YGL086W, strain mad1, active compounds read low 0.901 | locus YGR252W, strain gcn5, active compounds read low 0.707 | locus YHR079C, strain IRE1 (second series), active compounds read low 0.911 | locus YHR200W, strain rpn10, active compounds read low 0.905
inactive: locus YAL013W, strain DEP1, active compounds read low 0.947 | locus YAL021C, strain ccr4, active compounds read low 0.996 | locus YAL026C, strain drs2, active compounds read low 0.96 | locus YAL030W, strain snc1, active compounds read low 0.967 | locus YBL061C, strain skt5, active compounds read low 0.985 | locus YBR009C, strain hhf1, active compounds read low 0.978 | locus YBR021W, strain FUR4, active compounds read low 0.923 | locus YBR023C, strain chs3, active compounds read low 0.966 | locus YBR171W, strain sec66, active compounds read low 0.965 | locus YBR229C, strain ROT2, active compounds read low 0.959 | locus YBR231C, strain swc5, active compounds read low 0.966 | locus YBR279W, strain paf1, active compounds read low 0.992 | locus YCL011C, strain gbp2, active compounds read low 0.973 | locus YCL016C, strain dcc1, active compounds read low 0.968 | locus YCL029C, strain bik1, active compounds read low 0.933 | locus YCL061C, strain MRC1, active compounds read low 0.973 | locus YCL069W, strain vba3, active compounds read low 0.975 | locus YCR088W, strain abp1, active compounds read low 0.972 | locus YDL005C, strain med2, active compounds read low 1.02 | locus YDL035C, strain GPR1, active compounds read low 0.915 | locus YDL040C, strain nat1, active compounds read low 0.973 | locus YDL074C, strain BRE1, active compounds read low 0.817 | locus YDL101C, strain DUN1, active compounds read low 0.953 | locus YDL134C, strain PPH21, active compounds read low 0.963 | locus YDL185W, strain tfp1, active compounds read low 0.945 | locus YDR001C, strain nth1, active compounds read low 0.967 | locus YDR069C, strain doa4, active compounds read low 0.995 | locus YDR101C, strain arx1, active compounds read low 0.934 | locus YDR150W, strain NUM1, active compounds read low 0.963 | locus YDR159W, strain sac3, active compounds read low 0.98 | locus YDR162C, strain NBP2, active compounds read low 0.875 | locus YDR195W, strain ref2 1.1 | locus YDR297W, strain sur2, active compounds read low 0.974 | locus YDR334W, strain swr1, active compounds read low 0.968 | locus YDR335W, strain msn5, active compounds read low 0.991 | locus YDR388W, active compounds read low 0.935 | locus YEL003W, strain gim4, active compounds read low 0.978 | locus YEL037C, strain rad23, active compounds read low 0.977 | locus YEL061C, strain CIN8 (second series), active compounds read low 0.978 | locus YEL061C, strain CIN8, active compounds read low 0.968 | locus YER015W, strain faa2, active compounds read low 0.981 | locus YER016W, strain bim1, active compounds read low 0.97 | locus YER110C, active compounds read low 0.938 | locus YER111C, strain swi4, active compounds read low 1 | locus YER155C, strain BEM2 (second series), active compounds read low 0.886 | locus YER155C, strain BEM2, active compounds read low 0.961 | locus YFR010W, strain ubp6, active compounds read low 0.991 | locus YGL078C, strain dbp3, active compounds read low 0.975 | locus YGL167C, strain pmr1, active compounds read low 0.965 | locus YGL173C, strain kem1, active compounds read low 0.983 | locus YGL227W, strain vid30, active compounds read low 0.989 | locus YGL240W, strain doc1, active compounds read low 0.944 | locus YGL248W, strain PDE1, active compounds read low 0.961 | locus YGL253W, strain hxk2, active compounds read low 0.971 | locus YGR078C, strain PAC10, active compounds read low 0.932 | locus YGR135W, strain pre9, active compounds read low 0.918 | locus YGR229C, strain SMI1, active compounds read low 0.813 | locus YHR013C, strain ard1, active compounds read low 0.976 | locus YHR027C, strain rpn1, active compounds read low 0.989 | locus YHR030C, strain SLT2, active compounds read low 0.948 | locus YHR094C, strain hxt1, active compounds read low 0.956 | locus YHR129C, strain ARP1, active compounds read low 0.949 | locus YHR142W, strain chs7, active compounds read low 0.917 | locus YIL066C, strain RNR3, active compounds read low 0.874 | locus YIL073C, strain SPO22, active compounds read low 0.818 | locus YIL125W, strain kgd1, active compounds read low 0.955 | locus YIR030C, strain dcg1, active compounds read low 0.937 | locus YJL092W, strain hpr5, active compounds read low 0.977 | locus YJL095W, strain BCK1 (second series), active compounds read low 0.975 | locus YJL095W, strain BCK1, active compounds read low 0.847 | locus YJL115W, strain asf1, active compounds read low 0.998 | locus YJL129C, strain trk1, active compounds read low 0.891 | locus YJL134W, strain LCB3, active compounds read low 0.965 | locus YJL154C, strain vps35, active compounds read low 0.99 | locus YJL164C, strain tpk1, active compounds read low 0.937 | locus YJL166W, strain qcr8, active compounds read low 0.975 | locus YJL168C, strain set2, active compounds read low 0.946 | locus YJL187C, strain SWE1 (second series), active compounds read low 0.934 | locus YJL187C, strain SWE1, active compounds read low 0.976
